Records with an inconclusive call do not appear. Activity calls are given as the source filed them. Calls follow the shape of the dose curve; as a rule, active = well fitted curve in either direction with a large enough effect; inconclusive = small, poorly fitted or top-dose-only effect; inactive = no such curve, though single readings can be large or run the other way.

The target of the test is Lysosomal alpha-glucosidase (Homo sapiens) (UniProt P10253). As to the kind of experiment: Confirmation of Inhibitors and Activators of Purified Human alpha-Glucosidase Using an Alternate Red Fluorescent Susbtrate. The following applies: purified enzyme, red fluorogenic substrate; series mostly up to 63.4 µM. Put shortly: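 Recombinant human alpha-glucosidase (4 nM) with resorufin-[…] (400 uM) in 50 mM citrate buffer pH 5.0, 0.005% Tween-20, 20 min at room temperature, stopped at pH 10. AC50 from Hill fits.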
Take `O=C1Cc2cc(S(=O)(=O)N3CCN(c4ccc(O)cc4)CC3)ccc2N1`: the Potency is 2.37 µM [inhibitor] (active).

In the case of `O=C1Cc2cc(S(=O)(=O)N3CCN(c4ccc(CO)cc4)CC3)ccc2N1`, the Potency was 13 µM [inhibitor] (active).

Consider `CCCN1CNc2c(c(=O)[nH]c(=S)n2CCc2ccccc2Cl)C1`, for which the Potency was 2.51 µM (active).

Turning to `Cc1nc(N=Nc2cc(S(=O)(=O)O)c3cc([N+](=O)[O-])cc(S(=O)(=O)O)c3c2)c(COP(=O)(O)O)c(C=O)c1O`, the Potency result was “inactive”.

With `CC(=O)c1ccc(N2CCN(S(=O)(=O)c3ccc4[nH]c(=O)[nH]c4c3)CC2)cc1`, the Potency entry is “inactive”.

Consider `CC(=O)c1ccc(N2CCN(S(=O)(=O)c3ccc4c(c3)CCCN4C(C)=O)CC2)cc1`, for which the Potency entry is “inactive”.

Consider `O=C1Cc2cc(S(=O)(=O)N3CCN(c4ccc([N+](=O)[O-])cc4)CC3)ccc2N1`, for which the Potency is 3.26 µM [inhibitor] (active).

As to `CCCN1CNc2c(c(=O)[nH]c(=S)n2CCc2ccccc2C)C1`, the Potency is 8.91 µM (active).

On to `CCCN1CNc2c(c(=O)[nH]c(=S)n2CCc2c(Cl)cccc2Cl)C1`, for which the Potency is 1.12 µM (active).

With `Cc1ccc(N2CCN(S(=O)(=O)c3ccc4c(c3)CC(=O)N4)CC2)cc1`, the Potency result is “inactive”.

Turning to `O=S(=O)(c1ccc(Cl)cc1)N1CCN(c2nc(Nc3cc(Cl)ccc3O)nc3ccccc23)CC1`, the Potency entry is “inactive”.

As to `CC(=O)c1ccc(N2CCN(C(=O)c3ccc4c(c3)CCC(=O)N4)CC2)cc1`, the Potency result was “inactive”.

Regarding `CCCN1CNc2c(c(=O)[nH]c(=S)n2CCC(C)(C)C)C1`, the Potency entry is “inactive”.

Turning to `O=S(=O)(c1ccc(Cl)cc1)N1CCN(c2nc(-c3cccs3)nc3ccccc23)CC1`, the Potency entry is “inactive”.

On to `CC(=O)c1ccc(N2CCN(S(=O)(=O)c3ccc4c(c3)CCC(=O)N4)CC2)cc1`, for which the Potency result was “inactive”.

As for `Nc1nc(N)c2nc(-c3ccccc3)c(N)nc2n1`, the Potency entry is “inactive”.

As for `CCCN1CNc2c(c(=O)[nH]c(=S)n2CCc2cccs2)C1`, the Potency is 7.94 µM (active).

For the molecule `COc1ccc(CCn2c3c(c(=O)[nH]c2=S)CN(CC(C)C)CN3)cc1OC`, the Potency is 0.631 µM (active).

As to `CC(=O)c1ccc(N2CCN(S(=O)(=O)c3ccc4c(c3)oc(=O)n4C)CC2)cc1`, the Potency result was “inactive”.

On to `CCCN1CNc2c(c(=O)[nH]c(=S)n2CCCc2ccccc2)C1`, for which the Potency was 31.6 µM (active).

Take `N#CC(=C(\N)Sc1ccccc1N)/C(C#N)=C(/N)Sc1ccccc1N`: the Potency is 44.7 µM (active).

With `O=c1[nH]cc(CCc2ccccc2)c2ncncc12`, the Potency entry is “inactive”.

`COc1ccc(CCn2c3c(c(=O)[nH]c2=S)CN(C)CN3)cc1OC`: the Potency is 7.94 µM (active).

Regarding `CCCN1CNc2c(c(=O)[nH]c(=S)n2CCc2cccc(OC)c2)C1`, the Potency was 2.51 µM (active).

`CCCN1CNc2c(c(=O)[nH]c(=S)n2CCc2ccc(Cl)cc2Cl)C1`: the Potency is 1.26 µM (active).
